Source: the supplement of paper PMC12350171
Structures can show the parent of a compound that is named as a salt. Values without a mark were called inactive.

Assays:
Details in all cases: 20 µM
[1] = tested on: Salmonella enterica typhimurium; assay: growth AUC normalised to DMSO control (fraction of control); higher = less growth inhibition, active = hit call of the paper
Method in brief: (§1)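 For the AUC endpoint, growth curves were integrated by the trapezoidal rule up to the exponential-to-stationary transition and normalised to DMSO controls on the same plate. The curves came from OD578 readings taken hourly for 24 h, in three biological replicates. Pathogens had been passaged anaerobically twice and inoculated at an OD578 of 0.01 into pre-reduced mGAM plates carrying 20 μM compound and 1% DMSO, sealed with breathable membranes. Medium for Haemophilus parainfluenzae also contained hemin and NAD.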

Shigella flexneri = assay: as above
Method in brief: as §1

Vibrio cholerae = assay: as above
Method in brief: as §1

[2] = tested on: Yersinia pseudotuberculosis; assay: as above
Method in brief: as §1

P. vulgatus RND KO = assay: growth AUC normalised to DMSO control (median) (fraction of control); higher = less growth inhibition, active = hit call of the paper
Method in brief: (§2)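 Anaerobic growth was tracked hourly at OD578 for 24 h in 96-well plates of mGAM seeded at OD578 0.01 with each approved-drug library compound at 20 μM and 1% DMSO. Strains had first been passaged twice overnight without oxygen. Three biological replicates were run. The reported median is the area under the curve, calculated by the trapezoidal rule on curves truncated at entry into stationary phase and normalised to vehicle wells on the same plate.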

P. vulgatus WT = assay: as above
Method in brief: as §2

[3] = tested on: S. enterica typhimurium WT; assay: as above
Method in brief: as §2

[4] = tested on: S. enterica typhimurium tolC KO; assay: as above
Method in brief: as §2
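For growth AUC normalised to DMSO control (median) in this document: active when median AUC fell below 0.1.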

NCc1ccccc1CC(=O)N[C@@H]1C(=O)N2C(C(=O)O)=C(CSc3nnnn3CC(=O)O)CS[C@H]12 [Ceforanide]
growth AUC normalised to DMSO control [1]: 0.00985 (active)
growth AUC normalised to DMSO control (Shigella flexneri): 0.0434 (active)
growth AUC normalised to DMSO control (Vibrio cholerae): 0.0984 (active)
growth AUC normalised to DMSO control [2]: 0.023 (active)
growth AUC normalised to DMSO control (P. vulgatus RND KO): 0.00761 (active)
growth AUC normalised to DMSO control (P. vulgatus WT): 0.014 (active)
growth AUC normalised to DMSO control [3]: 0.00887 (active)
growth AUC normalised to DMSO control [4]: 0.00597 (active)

CN1CCCN(C(c2ccccc2)c2ccc(Cl)cc2)CC1 (configuration not stated) [Homochlorcyclizine dihydrochloride]
growth AUC normalised to DMSO control [1]: 0.971
growth AUC normalised to DMSO control (Shigella flexneri): 0.938
growth AUC normalised to DMSO control (Vibrio cholerae): 0.861
growth AUC normalised to DMSO control [2]: 0.965
growth AUC normalised to DMSO control (P. vulgatus RND KO): 0.972
growth AUC normalised to DMSO control (P. vulgatus WT): 0.984
growth AUC normalised to DMSO control [3]: 1
growth AUC normalised to DMSO control [4]: 0.956

Cn1ccnc1S [Methimazole]
growth AUC normalised to DMSO control [1]: 1.01
growth AUC normalised to DMSO control (Shigella flexneri): 1.02
growth AUC normalised to DMSO control (Vibrio cholerae): 1.02
growth AUC normalised to DMSO control [2]: 1.01
growth AUC normalised to DMSO control (P. vulgatus RND KO): 0.996
growth AUC normalised to DMSO control (P. vulgatus WT): 1.01
growth AUC normalised to DMSO control [3]: 1
growth AUC normalised to DMSO control [4]: 0.988

Cc1c(C)c2c(c(C)c1O)CCC(C)(COc1ccc(CC3SC(=O)NC3=O)cc1)O2 (configuration not stated) [Troglitazone]
growth AUC normalised to DMSO control [1]: 0.992
growth AUC normalised to DMSO control (Shigella flexneri): 0.97
growth AUC normalised to DMSO control (Vibrio cholerae): 0.986
growth AUC normalised to DMSO control [2]: 0.974
growth AUC normalised to DMSO control (P. vulgatus RND KO): 0.839
growth AUC normalised to DMSO control (P. vulgatus WT): 0.892
growth AUC normalised to DMSO control [3]: 0.997
growth AUC normalised to DMSO control [4]: 0.97

CC(CCc1ccccc1)NCC(O)c1ccc(O)c(C(N)=O)c1 (configuration not stated) [Labetalol hydrochloride]
growth AUC normalised to DMSO control [1]: 0.969
growth AUC normalised to DMSO control (Shigella flexneri): 0.945
growth AUC normalised to DMSO control (Vibrio cholerae): 0.972
growth AUC normalised to DMSO control [2]: 0.988
growth AUC normalised to DMSO control (P. vulgatus RND KO): 1
growth AUC normalised to DMSO control (P. vulgatus WT): 0.988
growth AUC normalised to DMSO control [3]: 0.99
growth AUC normalised to DMSO control [4]: 0.986

CN[C@H](CC(C)C)C(=O)N[C@H]1C(=O)N[C@@H](CC(N)=O)C(=O)N[C@H]2C(=O)N[C@H]3C(=O)N[C@H](C(=O)N[C@H](C(=O)O)c4cc(O)cc(O)c4-c4cc3ccc4O)[C@H](O)c3ccc(c(Cl)c3)Oc3cc2cc(c3O[C@@H]2O[C@H](CO)[C@@H](O)[C@H](O)[C@H]2O[C@H]2C[C@](C)(N)[C@H](O)[C@H](C)O2)Oc2ccc(cc2Cl)[C@H]1O [Vancomycin hydrochloride]
growth AUC normalised to DMSO control [1]: 0.986
growth AUC normalised to DMSO control (Shigella flexneri): 0.984
growth AUC normalised to DMSO control (Vibrio cholerae): 1.01
growth AUC normalised to DMSO control [2]: 0.981
growth AUC normalised to DMSO control (P. vulgatus RND KO): 0.014 (active)
growth AUC normalised to DMSO control (P. vulgatus WT): 0.0118 (active)
growth AUC normalised to DMSO control [3]: 0.996
growth AUC normalised to DMSO control [4]: 0.996

C#C[C@]1(O)CC[C@H]2[C@@H]3CCc4cc(OC)ccc4[C@H]3CC[C@@]21C [Mestranol]
growth AUC normalised to DMSO control [1]: 0.987
growth AUC normalised to DMSO control (Shigella flexneri): 1.01
growth AUC normalised to DMSO control (Vibrio cholerae): 1.01
growth AUC normalised to DMSO control [2]: 1.01
growth AUC normalised to DMSO control (P. vulgatus RND KO): 0.968
growth AUC normalised to DMSO control (P. vulgatus WT): 0.96
growth AUC normalised to DMSO control [3]: 0.999
growth AUC normalised to DMSO control [4]: 0.988

CC(C)(C)NCC(O)c1cc(O)cc(O)c1 (configuration not stated) [Terbutaline hemisulfate]
growth AUC normalised to DMSO control [1]: 1.02
growth AUC normalised to DMSO control (Shigella flexneri): 1.03
growth AUC normalised to DMSO control (Vibrio cholerae): 1.07
growth AUC normalised to DMSO control [2]: 1
growth AUC normalised to DMSO control (P. vulgatus RND KO): 1.06
growth AUC normalised to DMSO control (P. vulgatus WT): 1.06
growth AUC normalised to DMSO control [3]: 1.01
growth AUC normalised to DMSO control [4]: 1.01

CCN(CC)CCc1nc(-c2ccccc2)no1 [Oxolamine citrate salt]
growth AUC normalised to DMSO control [1]: 0.99
growth AUC normalised to DMSO control (Shigella flexneri): 1.01
growth AUC normalised to DMSO control (Vibrio cholerae): 1.04
growth AUC normalised to DMSO control [2]: 1.03
growth AUC normalised to DMSO control (P. vulgatus RND KO): 0.97
growth AUC normalised to DMSO control (P. vulgatus WT): 0.98
growth AUC normalised to DMSO control [3]: 1.01
growth AUC normalised to DMSO control [4]: 1.01

Cc1c(-c2ccccc2)oc2c(C(=O)OCCN3CCCCC3)cccc2c1=O [Flavoxate hydrochloride]
growth AUC normalised to DMSO control [1]: 1
growth AUC normalised to DMSO control (Shigella flexneri): 1.02
growth AUC normalised to DMSO control (Vibrio cholerae): 1.01
growth AUC normalised to DMSO control [2]: 0.984
growth AUC normalised to DMSO control (P. vulgatus RND KO): 1.06
growth AUC normalised to DMSO control (P. vulgatus WT): 1.1
growth AUC normalised to DMSO control [3]: 1.02
growth AUC normalised to DMSO control [4]: 0.952

CC(C(=O)O)c1ccc(N2Cc3ccccc3C2=O)cc1 (configuration not stated) [Indoprofen]
growth AUC normalised to DMSO control [1]: 0.992
growth AUC normalised to DMSO control (Shigella flexneri): 1.01
growth AUC normalised to DMSO control (Vibrio cholerae): 1.03
growth AUC normalised to DMSO control [2]: 1.01
growth AUC normalised to DMSO control (P. vulgatus RND KO): 0.975
growth AUC normalised to DMSO control (P. vulgatus WT): 0.971
growth AUC normalised to DMSO control [3]: 0.993
growth AUC normalised to DMSO control [4]: 0.997

COc1c(N2CCNC(C)C2)c(F)cc2c(=O)c(C(=O)O)cn(C3CC3)c12 (configuration not stated) [Gatifloxacin]
growth AUC normalised to DMSO control [1]: 0.0102 (active)
growth AUC normalised to DMSO control (Shigella flexneri): 0.0167 (active)
growth AUC normalised to DMSO control (Vibrio cholerae): 0.0355 (active)
growth AUC normalised to DMSO control [2]: 0.0287 (active)
growth AUC normalised to DMSO control (P. vulgatus RND KO): 0.0163 (active)
growth AUC normalised to DMSO control (P. vulgatus WT): 0.0109 (active)
growth AUC normalised to DMSO control [3]: 0.0104 (active)
growth AUC normalised to DMSO control [4]: 0.0044 (active)

C[C@]12CCC(=O)C=C1C=C[C@@H]1[C@@H]2CC[C@@]2(C)[C@H]1CC[C@@]21CCC(=O)O1 [Canrenone]
growth AUC normalised to DMSO control [1]: 1.01
growth AUC normalised to DMSO control (Shigella flexneri): 1.06
growth AUC normalised to DMSO control (Vibrio cholerae): 1.03
growth AUC normalised to DMSO control [2]: 1.01
growth AUC normalised to DMSO control (P. vulgatus RND KO): 1.07
growth AUC normalised to DMSO control (P. vulgatus WT): 1.1
growth AUC normalised to DMSO control [3]: 1.01
growth AUC normalised to DMSO control [4]: 0.939

COCCCOc1ccnc(C[S+]([O-])c2nc3ccccc3[nH]2)c1C (configuration not stated) [Rabeprazole sodium salt]
growth AUC normalised to DMSO control [1]: 1.01
growth AUC normalised to DMSO control (Shigella flexneri): 1.04
growth AUC normalised to DMSO control (Vibrio cholerae): 1.02
growth AUC normalised to DMSO control [2]: 1
growth AUC normalised to DMSO control (P. vulgatus RND KO): 1.05
growth AUC normalised to DMSO control (P. vulgatus WT): 1.01
growth AUC normalised to DMSO control [3]: 1
growth AUC normalised to DMSO control [4]: 0.889
